The panel holds about 83,000 compounds, 20% with a hit somewhere; the sample as a whole holds those more often.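 Assay: single dose, 48 h. Readout: percent growth (0 = no net growth; negative = cell death). Active: <10.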 The source made the active and inactive calls.
system: EKVX NSCLC; test: NCI-60 one-dose screen, 48 h (100 = growth as untreated, 0 = no growth, -100 = all killed); conditions: 10 µM unless noted

| SMILES | growth |
| --- | --- |
| Cc1nc(Nc2ccc(S(=O)(=O)Nc3cc(C)on3)cc2)c2ccccc2n1 | 90% (inactive) |
| CCOc1cc(C2C(Cl)C(=O)N2n2cnnc2)ccc1O (stereo not given) | 109% (inactive) |
| NC(=Nc1ccc(N)cc1)C(N)=Nc1ccc(N)cc1 | 107% (inactive) |
| CCCCCCCCCCCCCCCCCC1=NCCN1C(=O)OCCO | 83.4% (inactive) |
| NC(=S)c1csc(CCNC(=O)c2ccccc2)n1 | 115% (inactive) |
| O=C1CCC(N2C(=O)c3cccc(NCCCC4CCN(CCNC(=O)c5cc6c(o5)C(=O)c5ccccc5C6=O)CC4)c3C2=O)C(=O)N1 (stereo not given) | -61.8% (active) |
| Nc1c(-c2nc3ccc(Br)cc3c(=O)[nH]2)nnn1-c1ccccc1 | 101% (inactive) |
| O=C(Oc1ccc[nH]c1=O)c1cc([N+](=O)[O-])cc([N+](=O)[O-])c1 | 112% (inactive) |
| COc1ccc(-c2cc(-c3ccc(Nc4nc(Nc5ccccc5)nc(Nc5ccc(Cl)cc5)n4)cc3)nc(N)n2)cc1 | 58.8% (inactive) |
| CSc1ccc(Cl)c(C(=O)Nc2sccc2C(N)=O)c1 | 108% (inactive) |
| OCCCCc1nccc2c1[nH]c1ccccc12 | 94.8% (inactive) |
| CCOC(=O)c1sc(-c2ccc(OS(=O)(=O)c3ccc(C(C)(C)C)cc3)c(C=O)c2)nc1C | 40.2% (inactive) |
| CCOC(=O)c1cnn2c(-c3ccc(Cl)cc3)nc(NCc3ccccc3)nc12 | 68.7% (inactive) |
| COc1ccc(/C=C2\COc3ccc(O)cc3C2=O)cc1OC | 96.3% (inactive) |
| CS(=O)(=O)c1ccc(N/N=C/c2c(-c3ccc(S(C)(=O)=O)cc3)[nH]c3ccc(F)cc23)cc1 | 64.2% (inactive) |
| N#Cc1cnn2c(-c3ccc(Cl)cc3)nc(NCCc3ccccc3)nc12 | 87.3% (inactive) |
| Cc1nc(Nc2cccc(NC(=O)Nc3ccc(Cl)cc3)c2)c2ccccc2n1 | 87.2% (inactive) |
| Nc1ccc(-c2cc3c(Nc4ccc(OCc5cccc(F)c5)c(Cl)c4)ncnc3s2)cc1 | 21.5% (inactive) |
| O=[N+]([O-])c1ccc(-c2cc3c(Nc4ccc(Sc5nc6ccccc6s5)c(Cl)c4)ncnc3s2)cc1 | 39.7% (inactive) |
| C=C1c2c(C)nn(-c3ccc(O)cc3)c2N(C)C23C[C@@H]1C1(C)c4c(C)nn(-c5ccc(O)cc5)c4N(C)C(C)(C[C@H]12)C3 (stereo not given in full) | 26.1% (inactive) |
| CN(C)CCC(O)(Cc1ccccc1)c1ccccc1 (stereo not given) | 99.5% (inactive) |
| NS(=O)(=O)c1cnccc1-n1ccc(=O)c(S(N)(=O)=O)c1 | 90.3% (inactive) |
| Oc1[nH]c2ccccc2c1/C=c1/cc2c(c(-c3ccc(F)cc3)n1)=Nc1ccccc1-2 | 38.2% (inactive) |
| COc1cc(/C=C/C(=O)c2ccc(Nc3nc(Nc4ccccc4)nc(Nc4ccc(Cl)cc4)n3)cc2)cc(OC)c1OC | 52.8% (inactive) |
| CCOC(=O)C1=C(C)NC(SCc2nnc(-c3ccc(Cl)cc3)o2)=NC1c1ccc(Cl)cc1Cl (stereo not given) | 77.2% (inactive) |
| CCCCN(Cc1ccc(C(=O)NO)cc1)C(=O)Nc1ccc(OCCCCCCCCCn2cc(CCCCC(=O)N[C@H](C(=O)N3C[C@H](O)C[C@H]3C(=O)NCc3ccc(-c4scnc4C)cc3)C(C)(C)C)nn2)cc1 | 72.1% (inactive) |

system: SN12C renal; test: as above; conditions: 10 µM unless noted

| SMILES | growth |
| --- | --- |
| COc1ccc(/C(C)=C(\c2ccc(Cl)cc2)c2ccc(OCCN3CCCC3)cc2)cc1F | 51.6% (inactive) |
| Nc1c(-c2nc3ccccc3c(=O)[nH]2)nnn1-c1ccc(Cl)cc1 | 95.4% (inactive) |
| O=C(/C=C/C12c3ccccc3C(c3ccccc31)C1C(=O)NC(=O)C12)c1ccc(Cl)cc1 (stereo not given) | -14.4% (active) |
| Clc1ccc(-c2cn(-c3ccccc3)c(-c3ccccc3)n2)cc1 | 95.9% (inactive) |
| COc1cc(C2C=C(c3cccc(NC(C)=O)c3)Nc3ncnn32)cc(OC)c1OC (stereo not given) | 32.9% (inactive) |
| COc1cc(NC(=O)c2cc(O)c(CC=C(C)C)c(O)c2)cc2c1O[C@]1(C)CC[C@@H](O)C(C)(C)[C@H]1C2 | 65.3% (inactive) |
| Clc1ccc(/C=C/c2nc(Nc3ccc(Cl)cc3)c3ccccc3n2)cc1 | 103% (inactive) |
| C=C1C(=O)O[C@H]2[C@H]1CC/C(COC(=O)/C=C\C(=O)NCc1ccc(Cn3c(=O)sn(CCCC)c3=O)cc1)=C\CC[C@@]1(C)O[C@@H]21 | -93% (active) |
| O=[N+]([O-])c1ccc2[nH]cc(-c3c4ccsc4cc4[nH]c5ccc([N+](=O)[O-])cc5c34)c2c1 | 21.7% (inactive) |
| CC1=NN(c2cccc(Cl)c2)C(=O)/C1=C\c1cn(CC(O)CN2CCCCC2)c2ccccc12 (stereo not given) | 66.3% (inactive) |
| Clc1ccc(-c2nc(NCCc3ccccc3)nc3c(NCCc4ccccc4)cnn23)cc1 | 80.7% (inactive) |
| O=C(C[C@@]1(O)C(=O)Nc2c(Cl)ccc(Cl)c21)c1ccc(C2CC2)cc1 | 32.2% (inactive) |
| CCC(O)(C(c1ccccc1)c1ccccn1)C(c1ccccc1)c1ccccn1 (stereo not given) | 110% (inactive) |
| Cc1nc(Nc2ccc(S(=O)(=O)Nc3cc(C)on3)cc2)c2ccccc2n1 | 102% (inactive) |
| CCOc1cc(C2C(Cl)C(=O)N2n2cnnc2)ccc1O (stereo not given) | 98.6% (inactive) |
| NC(=Nc1ccc(N)cc1)C(N)=Nc1ccc(N)cc1 | 104% (inactive) |
| CCCCCCCCCCCCCCCCCC1=NCCN1C(=O)OCCO | 32.7% (inactive) |
| NC(=S)c1csc(CCNC(=O)c2ccccc2)n1 | 91.8% (inactive) |
| O=C1CCC(N2C(=O)c3cccc(NCCCC4CCN(CCNC(=O)c5cc6c(o5)C(=O)c5ccccc5C6=O)CC4)c3C2=O)C(=O)N1 (stereo not given) | -95.4% (active) |
| Nc1c(-c2nc3ccc(Br)cc3c(=O)[nH]2)nnn1-c1ccccc1 | 95.5% (inactive) |

| SMILES | growth |
| --- | --- |
| O=C(Oc1ccc[nH]c1=O)c1cc([N+](=O)[O-])cc([N+](=O)[O-])c1 | 107% (inactive) |
| COc1ccc(-c2cc(-c3ccc(Nc4nc(Nc5ccccc5)nc(Nc5ccc(Cl)cc5)n4)cc3)nc(N)n2)cc1 | 75% (inactive) |
| CSc1ccc(Cl)c(C(=O)Nc2sccc2C(N)=O)c1 | 93.6% (inactive) |
| OCCCCc1nccc2c1[nH]c1ccccc12 | 103% (inactive) |
| CCOC(=O)c1sc(-c2ccc(OS(=O)(=O)c3ccc(C(C)(C)C)cc3)c(C=O)c2)nc1C | 32.1% (inactive) |
| CCOC(=O)c1cnn2c(-c3ccc(Cl)cc3)nc(NCc3ccccc3)nc12 | 31.2% (inactive) |
| COc1ccc(/C=C2\COc3ccc(O)cc3C2=O)cc1OC | 59.3% (inactive) |
| CS(=O)(=O)c1ccc(N/N=C/c2c(-c3ccc(S(C)(=O)=O)cc3)[nH]c3ccc(F)cc23)cc1 | 36.2% (inactive) |
| N#Cc1cnn2c(-c3ccc(Cl)cc3)nc(NCCc3ccccc3)nc12 | 99.6% (inactive) |
| Cc1nc(Nc2cccc(NC(=O)Nc3ccc(Cl)cc3)c2)c2ccccc2n1 | 92.9% (inactive) |
| Nc1ccc(-c2cc3c(Nc4ccc(OCc5cccc(F)c5)c(Cl)c4)ncnc3s2)cc1 | 48.4% (inactive) |
| O=[N+]([O-])c1ccc(-c2cc3c(Nc4ccc(Sc5nc6ccccc6s5)c(Cl)c4)ncnc3s2)cc1 | 28.6% (inactive) |
| C=C1c2c(C)nn(-c3ccc(O)cc3)c2N(C)C23C[C@@H]1C1(C)c4c(C)nn(-c5ccc(O)cc5)c4N(C)C(C)(C[C@H]12)C3 (stereo not given in full) | 30% (inactive) |
| CN(C)CCC(O)(Cc1ccccc1)c1ccccc1 (stereo not given) | 105% (inactive) |
| NS(=O)(=O)c1cnccc1-n1ccc(=O)c(S(N)(=O)=O)c1 | 92.6% (inactive) |
| Oc1[nH]c2ccccc2c1/C=c1/cc2c(c(-c3ccc(F)cc3)n1)=Nc1ccccc1-2 | -0.749% (active) |
| COc1cc(/C=C/C(=O)c2ccc(Nc3nc(Nc4ccccc4)nc(Nc4ccc(Cl)cc4)n3)cc2)cc(OC)c1OC | 69% (inactive) |
| CCOC(=O)C1=C(C)NC(SCc2nnc(-c3ccc(Cl)cc3)o2)=NC1c1ccc(Cl)cc1Cl (stereo not given) | 65.4% (inactive) |
| CCCCN(Cc1ccc(C(=O)NO)cc1)C(=O)Nc1ccc(OCCCCCCCCCn2cc(CCCCC(=O)N[C@H](C(=O)N3C[C@H](O)C[C@H]3C(=O)NCc3ccc(-c4scnc4C)cc3)C(C)(C)C)nn2)cc1 | 31% (inactive) |

Source: PubChem BioAssay (NCI)
